“And” between values parts separate entries of the source, which are not always exact repeats. Equal values may be shown once. Records with an inconclusive call do not appear. The source made the active and inactive calls. Unless noted, the call rests on the fitted dose curve; in most records, active means well fitted curve in the direction sought with a large enough effect; inconclusive means small, poorly fitted or top-dose-only effect, or another doubt; inactive means no such curve, though single readings can be large; an effect the other way counts as inactive or inconclusive.
How the values were obtained:
[1] = Cell Viability - Mesenchymal (AID 546);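 further: cells exposed to compound for 40 hours before reading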; further: potency means the concentration at half of the fitted maximal effect
How it was run: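 CellTiter-Glo luminescence (intracellular ATP, 20 min room temperature) after 40 hr compound exposure at 37 °C of 1000 glomerulus-derived human kidney mesenchymal cells/well; AC50 values obtained by fitting qHTS concentration-response data to the Hill equation.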

[2] = Cellular Toxicity (caspase-3) HepG2 (AID 654);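 further: cells exposed to compound for 16 hours before reading; 0% = DMSO alone and 100% = caspase signal from 100 µM tamoxifen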
How it was run: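 Caspase 3/7 activation is measured as a luminescence increase (aminoluciferin substrate) after 16 h compound exposure of human hepatocarcinoma HepG2 cells. AC50 values are Hill fits, scaled between DMSO baseline and 100 uM tamoxifen stimulation.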

[3] = Cellular Toxicity (caspase-3) Jurkat (AID 655);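 further: cells exposed to compound for 16 h at 37 °C before reading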; further: potency means the concentration at half of the fitted maximal effect
How it was run: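 qHTS in human Jurkat T-cell leukemia line: 16 hr compound treatment at 37 °C, caspase-3/7 activity measured by Caspase-Glo luminescence. AC50 derived from Hill equation.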

[4] = Cellular Toxicity (caspase-3) HUV-EC-C (AID 656);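 further: 0% = DMSO basal and 100% = 100 µM tamoxifen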
How it was run: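 Concentration-dependent caspase 3/7 induction was assessed in HUV-EC-C cells exposed for 16 hours. Data scaled between DMSO and tamoxifen (100 uM) controls.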

[5] = Cellular Toxicity (caspase-3) SHSY5Y (AID 657);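 further: cells exposed to compound for 16 hours at 37 °C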
How it was run: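 Readout: caspase-cleaved peptide-aminoluciferin substrate driving luciferase light in SH-SY5Y neuroblastoma cells after 16 h treatment. Response normalized to DMSO and 10 uM staurosporine controls.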

[6] = Cellular Toxicity (caspase-3) BJ (AID 658); conditions: Potency: caspase-3 activation;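 further: 0% = DMSO basal and 100% = 10 µM staurosporine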
How it was run: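 Caspase-Glo 3/7 luminescence, read 1 hr after reagent at room temperature, in normal BJ fibroblasts exposed 16 hours at 37 °C. AC50 values from Hill-equation concentration-response, scaled between DMSO basal and 10 uM staurosporine as 100%.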

[7] = Cellular Toxicity (caspase-3) MRC-5 (AID 659); conditions: Potency: caspase-3 activation;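 further: 0% = DMSO basal and 100% = 10 µM staurosporine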
How it was run: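 Luminescent Caspase-Glo 3/7 read-out (1 h, room temperature) after a 16 h, 37 °C compound exposure of MRC-5 lung fibroblasts at 1500 cells/well. Concentration-response AC50 from Hill equation; 0% DMSO, 100% 10 uM staurosporine.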

[8] = Cellular Toxicity (caspase-3) Mesangial (AID 660);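 further: combined caspase 3 and 7 activity read by Caspase-Glo luminescence; cells exposed to compound for 16 h before the caspase read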
How it was run: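 Caspase 3/7 activation measured by Caspase-Glo 3/7 luminescence (20 min, room temperature) following 16 h exposure of mesangial cells (1000/well); AC50 from Hill-equation fit, normalized to DMSO and 100 uM tamoxifen.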

[9] = Cellular Toxicity (caspase-3) SK-N-SH (AID 661); conditions: SK-N-SH caspase-3 activation, qHTS; caspase-3 activation: at 91.7 µM (top of the series), DMSO as zero, staurosporine as full;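 further: 0% = DMSO basal and 100% = 10 µM staurosporine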
How it was run: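 Caspase 3/7 activation was read by luminogenic substrate cleavage after 16 hour treatment of SK-N-SH cells. Signal was scaled between DMSO and 10 uM staurosporine, and concentration-response data were fitted with the Hill equation for AC50.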

[10] = Cellular Toxicity (caspase-3) H-4-II-E (AID 663);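 further: cells exposed to compound for 16 hr before readout; 0% = DMSO basal and 100% = 100 µM tamoxifen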
How it was run: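 Caspase 3/7 activation measured by luminescent aminoluciferin substrate cleavage after 16 hr compound treatment of H-4-II-E cells in complete medium. Increase normalized between DMSO (basal) and 100 uM tamoxifen (100%); Hill-equation AC50 from concentration-response.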

[11] = Cellular Toxicity (caspase-3) Hek293 (AID 664);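 further: cells exposed to compound for 16 h at 37 °C before readout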
How it was run: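 Concentration-response qHTS: caspase 3/7 activation measured by luminescent aminoluciferin substrate cleavage after 16 h compound exposure of Hek 293 cells. AC50 from Hill equation, with DMSO as basal and 100 uM tamoxifen as 100%.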

[12] = Cellular Toxicity (caspase-3) N2a (AID 665);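 further: compound exposure lasted 16 h at 37 °C before readout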
How it was run: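 Caspase-3/7 activation measured as luminescence from Caspase-Glo reagent (1 h, room temperature) after 16 h compound exposure of mouse N2a cells. AC50 values from Hill-equation concentration-response, scaled between DMSO and 10 uM staurosporine.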

[13] = Cellular Toxicity (caspase-3) Renal Proximal Tubule (AID 667); conditions: renal proximal tubule cells; at 91.7 µM (top of the series) unless noted;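 further: cells exposed to compound for 16 hours at 37 °C before detection; 0% = DMSO basal and 100% = 10 µM staurosporine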
How it was run: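 Caspase-Glo 3/7 read-out, rat primary kidney proximal tubule cells. Compound exposure 16 h, 37 °C; detection after 1 h at RT. Activity scaled to DMSO and 10 uM staurosporine.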

[14] = target: Cytochrome P450 3A4 (Homo sapiens) (UniProt P08684); experiment: qHTS Assay for Inhibitors and Substrates of Cytochrome P450 3A4 (AID 884); further: on the % scale 0 is the no-effect control and ±100 the full control effect; nearly all actives have a fitted effect of over 50% in size
Sequence of Cytochrome P450 3A4 (Homo sapiens) (P08684 whole entry, looked up): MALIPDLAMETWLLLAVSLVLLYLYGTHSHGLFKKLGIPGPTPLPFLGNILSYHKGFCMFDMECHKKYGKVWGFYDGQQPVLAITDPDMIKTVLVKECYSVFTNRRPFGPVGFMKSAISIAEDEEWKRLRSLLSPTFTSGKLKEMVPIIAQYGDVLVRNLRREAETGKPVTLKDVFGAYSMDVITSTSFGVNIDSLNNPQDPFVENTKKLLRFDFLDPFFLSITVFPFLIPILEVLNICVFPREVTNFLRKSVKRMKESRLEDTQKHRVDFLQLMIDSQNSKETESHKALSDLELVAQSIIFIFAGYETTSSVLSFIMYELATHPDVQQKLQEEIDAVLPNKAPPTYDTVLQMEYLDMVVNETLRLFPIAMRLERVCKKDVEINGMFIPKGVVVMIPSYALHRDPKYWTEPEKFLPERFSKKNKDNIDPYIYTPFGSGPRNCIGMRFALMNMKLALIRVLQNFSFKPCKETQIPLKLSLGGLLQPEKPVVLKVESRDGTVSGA
How it was run: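 Luminescent readout of luciferin produced by CYP3A4 (20 nM) dealkylation of Luciferin-PPXE, 25 uM (its KM). NADPH-driven reaction ran 60 min at RT after 10 min compound preincubation; data scaled to 57 uM ketoconazole as 100% inhibition.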

[15] = target: Cytochrome P450 3A4 (Homo sapiens) (UniProt P08684); experiment: qHTS Assay for Activators of Cytochrome P450 3A4 (AID 885); further: nearly all actives have a fitted effect of over 65% in size
How it was run: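 Using 20nM recombinant human CYP3A4 in potassium phosphate (200mM), substrate Luciferin-PPXE at 25uM, luminescent luciferin detection followed a 60-min RT NADPH reaction; data scaled to 57 uM ketoconazole.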

[16] = target: 3',5'-cyclic-AMP phosphodiesterase 4B (Homo sapiens) (UniProt Q07343); experiment: qHTS Assay for Inhibitors of PDE-IV (AID 607; active means well fitted activation curve with a large enough effect in the main read-out, with a control signal flat, not every such curve was filed as active; further: % of control where 0% means no effect)
Sequence of 3',5'-cyclic-AMP phosphodiesterase 4B (Homo sapiens) (Q07343 whole entry, looked up): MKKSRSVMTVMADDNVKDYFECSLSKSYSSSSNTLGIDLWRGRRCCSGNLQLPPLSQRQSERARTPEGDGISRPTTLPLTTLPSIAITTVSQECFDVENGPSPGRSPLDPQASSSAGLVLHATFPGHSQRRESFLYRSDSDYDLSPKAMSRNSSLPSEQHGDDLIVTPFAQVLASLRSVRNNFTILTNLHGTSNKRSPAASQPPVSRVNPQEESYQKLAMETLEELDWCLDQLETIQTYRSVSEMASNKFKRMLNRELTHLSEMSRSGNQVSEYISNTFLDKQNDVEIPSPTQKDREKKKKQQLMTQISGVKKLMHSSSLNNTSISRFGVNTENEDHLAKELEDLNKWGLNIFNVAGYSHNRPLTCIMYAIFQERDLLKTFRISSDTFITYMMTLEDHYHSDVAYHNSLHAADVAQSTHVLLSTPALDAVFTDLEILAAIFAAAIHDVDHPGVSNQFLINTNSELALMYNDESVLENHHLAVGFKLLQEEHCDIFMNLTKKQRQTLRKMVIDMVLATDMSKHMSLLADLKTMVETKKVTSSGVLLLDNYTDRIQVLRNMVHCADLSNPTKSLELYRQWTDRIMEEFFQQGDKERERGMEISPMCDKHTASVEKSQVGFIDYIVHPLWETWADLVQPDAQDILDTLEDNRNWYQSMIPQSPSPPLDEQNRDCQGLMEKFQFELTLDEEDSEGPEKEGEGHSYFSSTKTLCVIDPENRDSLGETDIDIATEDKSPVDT
How it was run: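 Live HEK293 cells with a modified cyclic nucleotide-gated (CNG) channel report intracellular cAMP via membrane-potential dye fluorescence (ex 535/em 590 nm). Endogenous PDE-IV was targeted. Compounds were tested at up to 22.9 uM final; RO 20-1724 100 uM served as control.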

[17] = target: Guanine nucleotide-binding protein G(i) subunit alpha-1 (Homo sapiens) (UniProt P63096); experiment: qHTS Assay for Inhibitors of RGS12 GoLoco Motif Activity (Green Fluorophore) (AID 879);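 further: 0% = labeled peptide with Gαi1 and full inhibition = labeled peptide alone without protein; negative values mean loss of peptide binding seen as reduced polarization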
Sequence of Guanine nucleotide-binding protein G(i) subunit alpha-1 (Homo sapiens) (P63096 whole entry, looked up): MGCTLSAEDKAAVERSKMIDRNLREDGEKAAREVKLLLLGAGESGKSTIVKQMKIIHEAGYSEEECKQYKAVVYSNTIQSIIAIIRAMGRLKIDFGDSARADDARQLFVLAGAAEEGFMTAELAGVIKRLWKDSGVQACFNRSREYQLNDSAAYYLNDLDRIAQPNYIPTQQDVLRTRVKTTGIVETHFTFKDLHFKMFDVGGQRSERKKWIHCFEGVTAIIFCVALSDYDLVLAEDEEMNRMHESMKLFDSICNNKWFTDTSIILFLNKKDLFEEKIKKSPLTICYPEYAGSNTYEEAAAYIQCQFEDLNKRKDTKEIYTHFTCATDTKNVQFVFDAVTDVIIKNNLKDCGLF
How it was run: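 A drop in FITC polarization marked displacement of the FITC-tagged RGS12 GoLoco peptide (10 nM) from Gαi1 (50 nM). Compounds were incubated 10 min at room temperature in Tris pH 7.5 buffer containing 150 mM NaCl, 0.1 mM GDP and 0.05% NP40; unlabeled peptide titration served as control.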

[18] = target: Cytochrome P450 2C9 (Homo sapiens) (UniProt P11712); experiment: qHTS Assay for Inhibitors and Substrates of Cytochrome P450 2C9 (AID 883); further: on the % scale 0 is the no-effect control and ±100 the full control effect; nearly all actives have a fitted effect of over 60% in size
Sequence of Cytochrome P450 2C9 (Homo sapiens) (P11712 whole entry, looked up): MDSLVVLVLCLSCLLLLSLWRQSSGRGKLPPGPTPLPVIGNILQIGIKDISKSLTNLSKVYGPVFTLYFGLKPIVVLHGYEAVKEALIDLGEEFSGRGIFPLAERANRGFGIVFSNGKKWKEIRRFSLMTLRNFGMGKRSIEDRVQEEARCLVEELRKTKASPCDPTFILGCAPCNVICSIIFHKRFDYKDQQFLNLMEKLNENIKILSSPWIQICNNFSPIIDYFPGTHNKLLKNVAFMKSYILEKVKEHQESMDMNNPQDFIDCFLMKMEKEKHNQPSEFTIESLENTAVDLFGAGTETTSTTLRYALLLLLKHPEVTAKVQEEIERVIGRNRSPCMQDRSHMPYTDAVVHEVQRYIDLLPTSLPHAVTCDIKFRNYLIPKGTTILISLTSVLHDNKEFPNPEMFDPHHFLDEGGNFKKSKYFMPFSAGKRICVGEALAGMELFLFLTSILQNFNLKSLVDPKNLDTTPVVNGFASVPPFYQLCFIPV
How it was run: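 Inhibition of CYP2C9 is scored as loss of luminescence, with 57uM sulphaphenazole defining 100% inhibition. Substrate Luciferin-H is used at 100uM, equal to its KM; enzyme at 10nM in 25mM KPO4, 60 min at 37C with NADPH regeneration.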

[19] = target: Cytochrome P450 2D6 (Homo sapiens) (UniProt P10635); experiment: qHTS Assay for Inhibitors and Substrates of Cytochrome P450 2D6 (AID 891);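 further: luciferin methyl ether substrate demethylated by CYP2D6 with NADPH regeneration; on the % scale 0 is the no-effect control and ±100 the full control effect; nearly all actives have a fitted effect of over 60% in size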
Sequence of Cytochrome P450 2D6 (Homo sapiens) (P10635 whole entry, looked up): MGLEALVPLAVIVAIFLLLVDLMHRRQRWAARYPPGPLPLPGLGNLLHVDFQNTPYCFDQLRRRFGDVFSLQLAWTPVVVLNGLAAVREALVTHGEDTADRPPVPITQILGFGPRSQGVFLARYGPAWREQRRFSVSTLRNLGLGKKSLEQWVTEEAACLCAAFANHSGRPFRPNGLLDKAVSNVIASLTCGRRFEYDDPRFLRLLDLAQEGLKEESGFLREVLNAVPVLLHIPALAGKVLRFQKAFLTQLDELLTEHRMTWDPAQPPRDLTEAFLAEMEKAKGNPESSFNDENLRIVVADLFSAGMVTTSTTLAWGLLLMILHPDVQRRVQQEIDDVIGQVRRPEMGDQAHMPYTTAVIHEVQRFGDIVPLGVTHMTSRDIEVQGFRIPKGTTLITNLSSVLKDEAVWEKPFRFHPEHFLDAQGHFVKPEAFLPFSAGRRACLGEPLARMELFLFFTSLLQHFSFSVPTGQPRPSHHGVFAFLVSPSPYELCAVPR
How it was run: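 Luminescent read-out of luciferin formed by 5 nM human CYP2D6 demethylating 30 uM Luciferin-ME EGE (Km level) over 60 min at room temperature after NADPH regeneration addition. Data normalized to full inhibition by 1.43 uM quinidine.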

[20] = target: Cytochrome P450 2C19 (Homo sapiens) (UniProt P33261); experiment: qHTS Assay for Inhibitors and Substrates of Cytochrome P450 2C19 (AID 899); further: on the % scale 0 is the no-effect control and ±100 the full control effect; nearly all actives have a fitted effect of over 60% in size
Sequence of Cytochrome P450 2C19 (Homo sapiens) (P33261 whole entry, looked up): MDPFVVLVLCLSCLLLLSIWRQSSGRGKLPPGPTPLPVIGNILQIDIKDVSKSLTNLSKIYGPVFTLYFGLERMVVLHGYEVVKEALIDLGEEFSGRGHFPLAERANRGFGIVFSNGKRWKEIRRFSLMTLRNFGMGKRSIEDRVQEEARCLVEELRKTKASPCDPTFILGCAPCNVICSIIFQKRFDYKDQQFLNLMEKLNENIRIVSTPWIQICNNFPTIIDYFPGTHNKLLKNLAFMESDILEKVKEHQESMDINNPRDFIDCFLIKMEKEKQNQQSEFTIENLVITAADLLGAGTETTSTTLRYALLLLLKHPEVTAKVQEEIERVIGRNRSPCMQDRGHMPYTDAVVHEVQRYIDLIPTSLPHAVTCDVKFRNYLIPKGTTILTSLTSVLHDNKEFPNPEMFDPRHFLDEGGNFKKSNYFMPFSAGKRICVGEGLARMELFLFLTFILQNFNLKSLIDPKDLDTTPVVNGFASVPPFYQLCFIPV
How it was run: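 5nM enzyme + 10uM Luciferin-H EGE (=KM), 50mM KPO4; cpd pin-transferred, 10 min 37C; NADPH regen, 60 min 37C; stopped w/ luciferin detection reagent, 20 min; luminescence. Normalized to 57uM ketoconazole (AC100).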

[O]=[Cd]
inactive: Potency [1] | outcome [2] | Potency [3] | outcome [4] | outcome [5] | Potency [6] | Potency [7] | outcome [8] | Potency [9] | outcome [10] | outcome [11] | outcome [12] | caspase-3 activation [13] 7.8% [at 91.7 µM, primary cells freshly taken from rat, solvent-only wells 0%, staurosporine 100%] | Potency [14]

CCCCCl
inactive: Potency [1] | outcome [2] | Potency [3] | outcome [4] | outcome [5] | Potency [6] | Potency [7] | outcome [8] | Potency [9] | outcome [10] | outcome [11] | outcome [12] | caspase-3 activation [13] 1.64% [at 91.7 µM, primary cells freshly taken from rat, solvent-only wells 0%, staurosporine 100%] | Potency [14]

COc1ccc2c(c1OC)C(=O)OC2C1c2cc3c(cc2CCN1C)OCO3 (configuration not stated)
inactive: Potency [1] | outcome [2] | Potency [3] | outcome [4] | outcome [5] | Potency [6] | Potency [7] | outcome [8] | Potency [9] | outcome [10] | outcome [11] | outcome [12] | caspase-3 activation [13] -5.84% | outcome [15]

O=[N+]([O-])c1ccc(F)c([N+](=O)[O-])c1
inactive: Potency [1] | outcome [2] | Potency [3] | outcome [4] | outcome [5] | Potency [6] | Potency [7] | outcome [8] | Potency [9] | outcome [10] | outcome [11] | outcome [12] | caspase-3 activation [13] -20.3% | Potency [14]

CCCCCCCCOC(=O)c1ccccc1C(=O)OCCCCCCCC
inactive: Potency [1] | outcome [2] | Potency [3] | outcome [4] | outcome [5] | Potency [6] | Potency [7] | outcome [8] | Potency [9] | outcome [10] | outcome [11] | outcome [12] | caspase-3 activation [13] -2.49% | Potency [14]

O=Cc1ccco1
inactive: Potency [1] | outcome [2] | Potency [3] | outcome [4] | outcome [5] | Potency [6] | Potency [7] | outcome [8] | Potency [9] | outcome [10] | outcome [11] | outcome [12] | caspase-3 activation [13] -8.6% [at 91.7 µM, primary cells freshly taken from rat, solvent-only wells 0%, staurosporine 100%] | Potency [14]

C[C@H]1CC[C@@H]2[C@@H](C)[C@H]3[C@H](C[C@H]4[C@@H]5CC=C6CC(O[C@@H]7O[C@H](CO)[C@H](O)[C@H](O[C@@H]8O[C@H](CO)[C@@H](O)[C@H](O)[C@H]8O)[C@H]7O[C@H]7O[C@@H](C)[C@H](O)[C@@H](O)[C@H]7O)CC[C@]6(C)[C@H]5CC[C@]34C)N2C1 (some centres not stated)
inactive: outcome [2] | Potency [3] | outcome [4] | outcome [5] | Potency [6] | Potency [7] | outcome [8] | Potency [9] | outcome [10] | outcome [11] | outcome [12] | caspase-3 activation [13] 5.75% | Potency [14]
active: Potency [1] 31.6 µM

[Cl-].[Cl-].[Hg+2]
inactive: outcome [2] | Potency [3] | outcome [4] | outcome [5] | Potency [6] | Potency [7] | outcome [8] | Potency [9] | outcome [10] | outcome [11] | outcome [12] | caspase-3 activation [13] -16%
active: Potency [1] 12.6 µM

O=C1CCO1
inactive: Potency [1] | outcome [2] | Potency [3] | outcome [4] | outcome [5] | Potency [6] | Potency [7] | outcome [8] | Potency [9] | outcome [10] | outcome [11] | outcome [12] | caspase-3 activation [13] -9.04% [at 91.7 µM, primary cells freshly taken from rat, solvent-only wells 0%, staurosporine 100%] | Potency [14]

O=C1C=CC(=O)C=C1
inactive: Potency [1] | Potency [16] | outcome [2] | Potency [3] | outcome [4] | outcome [5] | Potency [6] | Potency [7] | outcome [8] | Potency [9] | outcome [10] | outcome [11] | outcome [12] | caspase-3 activation [13] 4.64% | Potency [17] | Potency [18] | Potency [14] | Potency [19] | Potency [20]

O=C1C2CC=CCC2C(=O)N1SC(Cl)(Cl)Cl (configuration not stated)
inactive: outcome [2] | outcome [4] | outcome [5] | Potency [6] | Potency [7] | outcome [8] | outcome [10] | outcome [11] | outcome [12] | caspase-3 activation [13] -14.4% and -19.5% | outcome [15]
active: Potency [1] 25.1 µM and 20 µM | Potency [3] 1.58 µM

— PubChem BioAssay (NCATS)
